Reference: PubChem BioAssay AID488969 (Vanderbilt High Throughput Screening Facility, 2010)
Over roughly 110,000 compounds, “z-score” has its median near -0.1; the highest 2% begin near 2. The full list was thinned out, with the highest values kept by preference. Activity calls are given as the source filed them.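 The calls were made as follows: active = z-score in the third read window above 3 or below -3; inactive = the rest.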

Target: Metabotropic glutamate receptor 8 (Rattus norvegicus) (UniProt P70579)
Sequence (P70579 whole entry, looked up): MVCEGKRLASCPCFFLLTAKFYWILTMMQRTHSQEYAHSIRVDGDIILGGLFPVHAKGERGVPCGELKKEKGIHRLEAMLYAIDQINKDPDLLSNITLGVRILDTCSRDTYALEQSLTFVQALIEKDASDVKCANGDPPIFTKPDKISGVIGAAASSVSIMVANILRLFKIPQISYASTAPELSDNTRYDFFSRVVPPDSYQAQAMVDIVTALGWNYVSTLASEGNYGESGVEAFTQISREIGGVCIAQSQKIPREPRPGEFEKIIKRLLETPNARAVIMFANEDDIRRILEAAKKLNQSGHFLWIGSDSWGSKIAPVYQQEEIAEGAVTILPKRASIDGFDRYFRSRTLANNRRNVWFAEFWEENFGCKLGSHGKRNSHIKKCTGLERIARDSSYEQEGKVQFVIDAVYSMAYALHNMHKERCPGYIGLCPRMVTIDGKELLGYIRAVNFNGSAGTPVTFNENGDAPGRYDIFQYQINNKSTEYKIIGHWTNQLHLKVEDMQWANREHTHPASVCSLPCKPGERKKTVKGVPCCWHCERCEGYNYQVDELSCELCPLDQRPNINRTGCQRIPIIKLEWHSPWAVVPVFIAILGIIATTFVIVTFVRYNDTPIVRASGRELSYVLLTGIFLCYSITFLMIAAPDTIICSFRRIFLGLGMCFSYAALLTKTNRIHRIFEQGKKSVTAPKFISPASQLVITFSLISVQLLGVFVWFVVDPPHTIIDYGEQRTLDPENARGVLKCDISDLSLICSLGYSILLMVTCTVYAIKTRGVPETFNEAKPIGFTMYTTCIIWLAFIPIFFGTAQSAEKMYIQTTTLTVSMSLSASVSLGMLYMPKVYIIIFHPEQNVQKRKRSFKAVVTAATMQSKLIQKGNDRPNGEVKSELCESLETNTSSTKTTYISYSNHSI
Experiment: mGluR8 Gi/Go-coupled signaling modulation – cell-based, rat, thallium flux, HTS, primary screen (AID 488969)
Details: HEK293 rat mGluR8, GIRK (G protein-gated inwardly rectifying potassium channel) thallium flux, FluoZin2; at 10 µM; stronger effect = higher value; submaximal glutamate (EC20) added with thallium

Row | Compound | z-score
1 | Cc1sc(-n2c(C)cc(/C=C3\SC(=S)NC3=O)c2C)c(C#N)c1C | 2.26
2 | O=C(CNC(=O)c1cccc(F)c1)OCc1cc(=O)n2cc(Br)ccc2n1 | -0.354
3 | O=C(Nc1ccc2c(c1)OCO2)c1noc2c1CCCCC2 | 0.597
4 | NC(=O)c1ccc(F)cc1 | 0.635
5 | COc1cc(C(=S)N2CCCC2)cc(OC)c1O | 0.304
6 | COc1c(Cl)cc(Cl)cc1CNCCNCC(C)O (stereo not given) | 3.74 (active)
7 | N#Cc1c2n(c(=O)[nH]c1=O)CCCCC2 | -0.0381
8 | CCOc1ccc(C2/C(=C(/O)c3ccccc3)C(=O)C(=O)N2CCCN(C)C)cc1OC (stereo not given) | 0.188
9 | O=C(NNC(=S)Nc1cccc2ccccc12)c1cccc(Br)c1 | 13.9 (active)
10 | CC(C)[C@H](NC(=O)c1ccccc1)C(=O)N1CCc2ccccc21 | -0.0295
11 | O=C1/C(=C\c2ccc(-c3ccccc3Cl)o2)SC(=S)N1CC1CCCO1 (stereo not given) | 0.755
12 | Cc1ccccc1Cn1c(=N)n(CC(O)c2ccco2)c2ccccc21 (stereo not given) | 3.34 (active)
13 | Cc1cccc(-n2ncc3c(NCc4cccs4)ncnc32)c1 | -0.705
14 | O=C(COC(=O)c1ccccc1C(=O)c1ccccc1)NCCc1ccc(Cl)cc1Cl | -0.0656
15 | COC(=O)c1ccccc1NC(=S)NC(=O)CC(C)C | 0.252
16 | COC(=O)c1sc2nc(SCc3ccccc3C#N)n(N)c(=O)c2c1C | 0.247
17 | CCOC(=O)c1ccc(Oc2nc(NC)nc(OC)n2)cc1 | -0.524
18 | Cc1ccc2c(c1)NC(=O)CC(c1ccccc1)=N2 | 8.23 (active)
19 | COc1ccc(NC(=S)Nc2cccc3cnccc23)cc1 | -0.198
20 | CCOC(=O)c1ccc(N/C=C2/CCCC(C)C2=O)cc1 (stereo not given) | 0.315
21 | COc1ccc(Nc2nc(C)cc(C)c2C#N)cc1 | 0.405
22 | O=C1CC(SCc2nc3ccccc3[nH]2)C(=O)N1c1ccc(F)cc1 (stereo not given) | 0.0187

Row | Compound | z-score
23 | CC(C)c1nc(=S)c2ccccc2[nH]1 | 13.7 (active)
24 | COc1ccc(Nc2ncnc3c2cnn3Cc2ccccc2)cc1 | -1.73
25 | NC(=S)N=Nc1c(O)n(Cc2ccc(F)cc2)c2ccccc12 | 1.76
26 | CCOCCCNC(=O)C(NC(=O)CC1NC(=O)NC1=O)c1ccc(Cl)cc1 (stereo not given) | -0.134
27 | N#CCSc1nnc(-c2ccccc2O)n1Cc1ccccc1 | -0.264
28 | COc1ccc(-c2nc(Cn3c(SCc4ccc(F)cc4)nc4ccncc43)c(C)o2)cc1OC | 0.565
29 | Cc1nccn1CCc1nc(N)nc(N)n1 | 7.57 (active)
30 | COc1ccc2nc(N=Nc3ccc(O)c4ccccc34)sc2c1 | 5.85 (active)
31 | O=S(=O)(Nc1cccnc1)c1cc(Cl)ccc1Cl | -0.00571
32 | C=CCn1c(=S)[nH]c2ccccc2c1=O | 13.6 (active)
33 | O=C1C2C(c3ccccc3)C=CC(c3ccccc3)C2C(=O)N1c1ccncc1 (stereo not given) | -0.325
34 | CC(=C/c1ccc(C(C)C)cc1)/C=N/NC(=O)c1ccncc1 | 2.21
35 | CC(C)OC(=O)c1cc2c(ccn2C)n1CC(=O)N(Cc1ccccc1)c1ccccc1 | -0.243
36 | O=C(CSCC(=O)N1CCN(c2ccccc2)CC1)Nc1nc(-c2ccc(Cl)s2)cs1 | 0.16
37 | COc1ccc(N/C(C)=C2/C(=O)C(=O)N(CCO)C2c2ccc([N+](=O)[O-])cc2)cc1 (stereo not given) | -0.701
38 | C=CCn1c(N)c(C(=O)NCC2CCCO2)sc1=S (stereo not given) | 0.129
39 | Cc1nn(CC(=O)NCc2cccc3ccccc23)c(=O)c2ccccc12 | -0.0519
40 | CC(Sc1nc(-c2ccccc2)cc(C(F)(F)F)n1)C(=O)N1CCOCC1 (stereo not given) | -0.153
41 | CCOc1ccccc1CNS(=O)(=O)c1ccc2c(c1)oc(=O)n2C | -0.853
42 | CCCCN(CCCC)CCn1cnc2c([nH]c3ccc(OC)cc32)c1=O | 0.258
43 | O=C(O)c1ccccc1SC1CC(=O)N(C2CCCCC2)C1=O (stereo not given) | -0.0935
44 | COc1ccc(S(=O)(=O)N(CC(=O)N2CCN(C)CC2)c2ccc(C)cc2)cc1OC | 0.277

Row | Compound | z-score
45 | CCOC(=O)N1CCN(C(=O)CSc2ncccn2)CC1 | 0.107
46 | O=C(N/N=C/c1ccccc1Cl)c1cccc(F)c1 | -0.342
47 | COc1nc(-c2ccccc2)ccc1-c1noc(-c2ccccc2F)n1 | 0.0977
48 | CCOC(=O)N1CCC(N2C(=O)c3ccc(C(=O)NCc4ccco4)cc3C2=O)CC1 | -0.36
49 | O=C(CSc1nnnn1-c1ccccc1)N1CCCc2ccccc21 | -0.861
50 | CC1CCCCN1CCCn1c(=S)[nH]c2ccccc2c1=O (stereo not given) | 3.46 (active)
51 | O=C(NCCc1ccncc1)C12CC3CC(CC(C3)C1)C2 | 0.467
52 | CCC1CCCCN1CCn1c(=S)[nH]c2cc(OC)c(OC)cc2c1=O (stereo not given) | 2.07
53 | CCCCCN(C(=O)CN(C)Cc1ccc(OC)cc1OC)c1c(N)n(CCCC)c(=O)[nH]c1=O | 0.0701
54 | C/C(=N\NC(=O)c1ccccc1C)c1cccc([N+](=O)[O-])c1 | -0.192
55 | Cc1cc(C)c(S(=O)(=O)N(C)CC(=O)N2CCCCC2)c(C)c1 | 0.255
56 | CCOc1ccc(C(=O)NC(Cc2ccccc2)C(=O)OC)cc1 (stereo not given) | -0.262
57 | Cc1ccc(NC(=O)CN2CCC(C(=O)c3ccc4c(c3)OCCO4)CC2)cc1 | -0.152
58 | CC(C)Oc1cccc(C(=O)NC(=S)Nc2ccc3c4c(cccc24)CC3)c1 | 1.24
59 | CCN(CC)CCCn1c(=S)[nH]c2ccc(Cl)cc2c1=O | 0.0726
60 | CC12CCC(C(=O)N(CC(O)CN3CCCCCC3)C1=O)C2(C)C (stereo not given) | 0.13
61 | COCC(=O)n1nc(NCc2ccc(OC)cc2)nc1NCc1ccc(OC)cc1 | -0.00999
62 | CN(CP(=O)(O)CN(C)S(C)(=O)=O)S(C)(=O)=O | 0.00353
63 | Cc1cc(C(=O)N/N=C/c2cccnc2)c(C)o1 | 0.000639
64 | OC(CNC1CCCC1)COc1c(F)cc(Br)cc1F (stereo not given) | 0.142
65 | Cc1ccccc1-c1nnn(CC(=O)N2CCN(S(=O)(=O)c3ccc(Cl)cc3)CC2)n1 | -0.031
66 | COc1ccc(NC(=O)C(=O)NNC(=O)c2cccs2)c(OC)c1 | 5.95 (active)

Row | Compound | z-score
67 | CCn1c(SCc2ccc(Cl)cc2Cl)nc2nc3c(cc2c1=O)CCCC3 | -0.163
68 | COCCN(CCOC)C(=O)CC(=O)N(CCOC)CCOC | 0.0459
69 | CCOC(=O)c1csc(NC(=O)Nc2cccc(Cl)c2)n1 | -0.0455
70 | COC(=O)c1cc2ccsc2n1Cc1cc(=O)n2ccccc2n1 | -0.127
71 | CC1(C)CC(=O)C2=C(C1)OC1=C(C(=O)CC(C)(C)C1)C2(C)C | -0.182
72 | O=C(CSc1nc2ccccc2n1CCc1ccccc1)NC1CCS(=O)(=O)C1 (stereo not given) | 2.39
73 | O=C(CC12CC3CC(CC(C3)C1)C2)NC(=S)N1CCCCC1 | 2.58
74 | O=C(CCl)Nc1ccccc1Sc1ccccc1 | -0.216
75 | CCCN1C(=O)c2cccc3c(N4CCCCC4)ccc(c23)C1=O | -0.337
76 | COC(=O)c1ccc(C(=O)OC)c(NC(=O)COC(=O)C23CC4CC(CC(O)(C4)C2)C3)c1 | -1.04
77 | O=C(NC(=S)Nc1ccc(Oc2ccccc2)cc1)c1ccc(Cl)cc1 | 1.23
78 | CCc1ccc2[nH]c(=O)c(C(c3nnnn3Cc3ccco3)N3CCC(C)CC3)cc2c1 (stereo not given) | -0.27
79 | CCCC(C(=O)c1ccccc1)n1cncn1 (stereo not given) | -0.313
80 | O=C(CCCOc1ccc(Cl)cc1Cl)N1CCCc2ccccc21 | -0.0365
81 | O=c1[nH]c2cc3c(cc2cc1C(c1nnnn1C1CCCCC1)N1CCSCC1)OCCO3 (stereo not given) | 0.278
82 | CCNC(=S)Nc1ccc(Oc2ccccc2)cc1 | 0.818
83 | C/C(=N\NC(=O)OC(C)(C)C)c1cccc([N+](=O)[O-])c1 | -0.272
84 | CN(C)S(=O)(=O)N1CCN(S(=O)(=O)c2ccccc2)CC1 | -0.177
85 | Cc1cc(/C=C2/NC(=O)NC2=O)c(C)n1-c1ccccn1 | -0.389
86 | CCC(C)n1c(=S)[nH]c2c(sc3ccc([N+](=O)[O-])cc32)c1=O (stereo not given) | 9.11 (active)
87 | Fc1ccccc1CSc1nc2ccccc2[nH]1 | 0.129
88 | CC(=O)CC1(O)C(=O)N(Cc2ccccc2)c2ccccc21 (stereo not given) | 0.034

Row | Compound | z-score
89 | Cc1ccc2c(c1)c1c(n2CC(O)Cn2nc(C)c(Br)c2C)CCCC1 (stereo not given) | 0.191
90 | CCN1C(=O)/C(=C\N2CCCc3ccccc32)SC1=S | -0.289
91 | O=C(NC(=S)Nn1cnc2c(cnn2-c2ccccc2)c1=O)c1ccccc1 | -0.101
92 | O=C(CSc1ncnc2sc3c(c12)CCCCC3)NCc1ccco1 | 1.08
93 | CC(C)(C)C1CCc2c(sc(NC(=O)c3ccco3)c2C(N)=O)C1 (stereo not given) | 0.458
94 | C=CCn1c(SCC(=O)Nc2sccc2C(N)=O)nc2ccccc2c1=O | -0.59
95 | COC(=O)Nc1c(-c2ccccc2)nc2ccccn12 | -0.126
96 | CC12CC3(C)CC(C)(C1)CC(C(=O)NC(=S)N1CCOCC1)(C2)C3 | 8.61 (active)
97 | Cc1ccc(-c2nc3ccc(NS(=O)(=O)c4ccccc4)cc3[nH]2)o1 | 1.31
98 | COc1ccc(S(=O)(=O)N(CCc2ccccc2)CC(=O)O)cc1 | 2.73
99 | O=C(CSc1nnnn1-c1cccc2c1CCCC2)NC1CCCC1 | 5.15 (active)
100 | CCOC(=O)c1nnn(CC(=O)N2N=C(c3cc(C)ccc3C)CC2c2ccc(OC)cc2)c1C(=O)OCC (stereo not given) | -0.378
101 | COC(=O)/C=C1\C(=O)N(c2nc3ccc(OC)cc3s2)C(=S)N1c1ccc(F)cc1 | 0.0125
102 | CCSc1nnc(NC(=O)CSc2nnc(-c3c[nH]c4ccccc34)n2CC)s1 | -1.46
103 | O=C(Nc1cccc(C(=O)N2CCCC2)c1)c1ccccc1Cl | -0.0275
104 | O=C(Nc1nnc(-c2ccc(Cl)cc2)o1)NC1CCCCC1 | -0.0226
105 | O=C(Nc1ccon1)c1cc(-c2ccccc2)nc2ccccc12 | -1.67
106 | CC1CCc2nn(CC(=O)NCCCN3CCOCC3)cc2C1 (stereo not given) | -0.0438
107 | CCCc1cc(=O)n2[nH]c(-c3ccccc3)cc2n1 | 0.844
108 | Cc1cccc(NC(=O)c2cc(NC(=O)c3ccccc3)ccc2N2CCCCC2)c1 | -0.201
109 | CS(=O)(=O)c1ccc2nc(NC(=O)Nc3cccc(Cl)c3)sc2c1 | 0.135
110 | CC(=O)c1ccc(N2Cc3ccccc3/C2=N\C(=O)Nc2ccccc2)cc1 | -0.211
